Screens (PubChem)
BAZ2B block: qHTS Assay for Inhibitors of BAZ2B; 4.4% of 360,000 active; Potency, µM (titrated, usually from 114 µM), hits mostly inhibitors; AlphaScreen BAZ2B-H3K14Ac peptide displacement; AID 504333, 2011; Bromodomain adjacent to zinc finger domain protein 2B (Homo sapiens), Q9UIF8; further: nearly all actives have a fitted effect of over 60% in size
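Multi-concentration screen (max 110 uM) measuring displacement of acetylated histone H3 peptide from BAZ2B by AlphaScreen, using 50 nM protein, 50 nM peptide and 10 ug/mL streptavidin donor plus Ni-chelate acceptor beads.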
Sfp PPTase inh: qHTS Assay for Inhibitors of Bacillus subtilis Sfp phosphopantetheinyl transferase (PPTase); 4'-phosphopantetheinyl transferase ffp (Bacillus subtilis), Q9F4F7; Biochemical Sfp PPTase activity, qHTS; Potency, µM, most hits filed as inhibitors; 3.5% of 310,000 active; AID 1490, 2009;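 further: the enzyme is Sfp with the accession as filed and its product quenches rhodamine fluorescence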
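Reaction rates are the 30-min fluorescence difference (ex 525, em 598 nm) in wells containing 15 nM Sfp, 5 uM rhodamine-CoA and 12.5 uM BHQ-2-YbbR at pH 7.6 with 10 mM MgCl2.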
JMJD2A Tudor: qHTS Assay for Inhibitors of JMJD2A-Tudor Domain. AlphaScreen JMJD2A-Tudor / H3K4me3 peptide binding. Potency, µM (series often up to 114 µM), actives largely listed as inhibitors. AID 504339, 2011. 4.4% of 390,000 active. Lysine-specific demethylase 4A (Homo sapiens), O75164; further: nearly all actives have a fitted effect of over 50% in size
HP1b chromo inh: HTS for Inhibitors of HP1-beta Chromodomain Interactions with Methylated Histone Tails. Chromobox protein homolog 1 (Homo sapiens), P83916. Potency, µM (series often up to 114 µM), most hits filed as inhibitors. AID 540317, 2011. AlphaScreen HP1-beta / biotin-H3K9me3 peptide binding. 0.56% of 390,000 active; further: nearly all actives have a fitted effect of over 70% in size
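HP1-beta protein (50 nM final) preincubated 30 min at room temperature with biotinylated H3(1-18)K9me3 peptide (50 nM) in PBS pH 7.4, 0.01% Tween-20, then compound added for 30 min. AlphaScreen streptavidin donor/nickel chelate acceptor beads (10 ug/mL final), 30 min dark, luminescence read.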
G9a inh: qHTS Assay for Inhibitors of Histone Lysine Methyltransferase G9a; Histone-lysine N-methyltransferase EHMT2 (Homo sapiens), Q96KQ7; G9a H3K9 monomethylation, AlphaScreen, 2 h; Potency, µM (series often up to 102 µM), actives largely listed as inhibitors; 8.8% of 350,000 active; further: nearly all actives have a fitted effect of over 75% in size
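AlphaScreen detection with an anti-monomethyl H3K9 antibody quantified product after a 2 h room-temperature reaction containing 500 nM biotinylated H3K9 peptide, 20 µM SAM and 20 nM enzyme, which had been preincubated 15 min with compound.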
ALOX12 inh: Primary qHTS assay for inhibitors of human arachidonate 12S-lipoxygenase (ALOX12): Round 2; 1.1% of 580,000 active; Polyunsaturated fatty acid lipoxygenase ALOX12 (Homo sapiens), P18054; Potency, µM (titrated, usually from 108 µM), usual class: inhibitors; purified 12hLO, xylenol orange hydroperoxide absorbance
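Purified human 12hLO (150 nM final) in 25 mM Hepes, 0.01% Triton X-100, pH 7.0 was preincubated 15 min at room temperature with compound. Then 40 uM arachidonic acid was added, 30 min. Hydroperoxide was read by Fe-XO absorbance ratio 573/405 nm.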
Each line names hits and unclear results; the compound was inactive in the other large screens. In the library only some 8.7% were active in any assay of this set; here they are far more common. The call rests on the fitted dose curve; in most records, active means well fitted curve in the direction sought with a large enough effect; inconclusive means small, poorly fitted or top-dose-only effect, or another doubt; inactive means no such curve, though single readings can be large; an effect the other way counts as inactive or inconclusive.

Cc1ccc(C2/C(=C(\O)c3c(C)nc4c(C)cccn34)C(=O)C(=O)N2CCN(C)C)o1 (stereo unspecified)	none (no result: BAZ2B block, Sfp PPTase inh, G9a inh)
Cc1ccc(-c2ccnc3c2c(=O)[nH]c(=O)n3CCc2ccccc2)cc1	none (no result: BAZ2B block, Sfp PPTase inh, JMJD2A Tudor, HP1b chromo inh, G9a inh)
CN(C)CCCN(C(=O)c1ccc2ccccc2c1)c1nc2cc3c(cc2s1)OCO3	BAZ2B block inconclusive, JMJD2A Tudor inconclusive, G9a inh inconclusive, ALOX12 inh inconclusive
O=C(C[C@@H]1CCNC[C@@H]1Cc1cc(-c2ccccc2)on1)N1CCCCC1	none (no result: BAZ2B block, Sfp PPTase inh, JMJD2A Tudor, HP1b chromo inh, G9a inh)
COC[C@@H]1CN(C(=O)c2cn3ccccc3n2)C[C@H]1c1nc(C)no1	none (no result: BAZ2B block, Sfp PPTase inh, JMJD2A Tudor, HP1b chromo inh, G9a inh)
COC(=O)[C@H](CC(C)C)N(CCc1cn(CC2CCCCC2)nn1)S(=O)(=O)c1ccc(F)cc1Br	none (no result: BAZ2B block, Sfp PPTase inh, JMJD2A Tudor, HP1b chromo inh, G9a inh)
COc1ccc(NC(=O)c2cc(=O)c3ccccc3o2)cc1Cl	G9a inh 56.2µM
COc1ccccc1CNC[C@@H]1C=C(C)[C@H](Cc2nc3c(C)cccc3[nH]2)C[C@H]1C(C)C	ALOX12 inh 56µM (no result: BAZ2B block, Sfp PPTase inh, JMJD2A Tudor, HP1b chromo inh, G9a inh)
O=C(CC1OCC2CCCN2C1=O)Nc1ccc([N+](=O)[O-])cc1 (stereo unspecified)	G9a inh 8.91µM
CCc1c(C)[nH]n(-c2ccc(Oc3ccccc3)c(S(=O)(=O)O)c2)c1=O	JMJD2A Tudor 56µM, G9a inh inconclusive (no result: BAZ2B block, ALOX12 inh)
O=C1NCCCCCCN(Cc2ccncc2)[C@@H]2CN(C(=O)c3ccco3)CC[C@@H]12	none (no result: BAZ2B block, Sfp PPTase inh, JMJD2A Tudor, HP1b chromo inh, G9a inh)
CCc1nc2ccccc2[nH]1	none
COc1ccc(OC)c(NC(=O)c2nc3ccccc3nc2N2CCCCC2)c1	none (no result: BAZ2B block, Sfp PPTase inh, JMJD2A Tudor, HP1b chromo inh, G9a inh)
Cc1cc([N+](=O)[O-])c(C)cc1-c1ccc(/C=N/NC(=O)c2cccnc2)o1	BAZ2B block inconclusive, G9a inh 44.7µM
Cc1ccc(Cn2c(SCCN3CCCCC3)nc3c2c(=O)[nH]c(=O)n3C)cc1	Sfp PPTase inh 11µM, G9a inh 25µM, ALOX12 inh inconclusive
COC/C=C/C1=CC2=CC(=O)C(C)(OC(=O)c3cnc4ccccc4n3)C(=O)C2=CN1C1CCCCC1 (stereo unspecified)	BAZ2B block inconclusive, G9a inh 39.8µM (no result: JMJD2A Tudor, HP1b chromo inh, ALOX12 inh)
Cc1cc(C)c2nc(N(CCCN(C)C)C(=O)c3ccc4c(c3)OCCO4)sc2c1	JMJD2A Tudor inconclusive, G9a inh 50µM, ALOX12 inh inconclusive (no result: Sfp PPTase inh)
Cc1cccc(/C=C(\C#N)C(=O)Nc2ccccn2)c1	G9a inh 45µM, ALOX12 inh inconclusive
CC1Cc2ccccc2N1C(=O)CSc1nc2cc(S(=O)(=O)N3CCOCC3)ccc2o1 (stereo unspecified)	none (no result: BAZ2B block, Sfp PPTase inh, JMJD2A Tudor, HP1b chromo inh, G9a inh)
Cc1ccc(C(=O)OC(C)C(=O)NC(=O)NC2CCCCC2)c(O)c1 (stereo unspecified)	none (no result: BAZ2B block, Sfp PPTase inh, JMJD2A Tudor, HP1b chromo inh, G9a inh)
COC[C@@H]1CN(c2cnccn2)C[C@H]1C(=O)NCC1CC1	none (no result: BAZ2B block, Sfp PPTase inh, JMJD2A Tudor, HP1b chromo inh, G9a inh)
O=C(O)c1ccccc1O	ALOX12 inh inconclusive
Cn1c(=O)[nH]c(=O)c2c1nc(NCCc1ccccc1)n2CC(=O)c1ccccc1	none (no result: BAZ2B block, Sfp PPTase inh, JMJD2A Tudor, HP1b chromo inh, G9a inh)
O=C(O)CN1C(=O)/C(=C\c2cn(-c3ccccc3)nc2-c2ccccc2)SC1=S	BAZ2B block inconclusive, Sfp PPTase inh inconclusive, JMJD2A Tudor 50µM, G9a inh 11µM (no result: ALOX12 inh)
Cc1onc(-c2ccccc2)c1C(=O)NNC(=S)NC(=O)/C=C/c1cccs1	G9a inh 13µM, ALOX12 inh inconclusive
O=C1OCC2(CCN(Cc3c[nH]c4ccccc34)C2)N1Cc1ccccc1 (stereo unspecified)	ALOX12 inh 50.1µM (no result: BAZ2B block, Sfp PPTase inh, JMJD2A Tudor, HP1b chromo inh, G9a inh)
COc1ccc(CNc2cc(Cl)nc3ccnn23)cc1	none (no result: BAZ2B block, Sfp PPTase inh, JMJD2A Tudor, HP1b chromo inh, G9a inh)
C/C(CC(=O)Nc1ccc(N(C)C)cc1)=N\NC(=O)c1ccccn1	BAZ2B block 56µM, JMJD2A Tudor inconclusive, HP1b chromo inh inconclusive, G9a inh 50µM
